# Laboratory results as given in PubChem BioAssay.
# Active and inactive are the calls of the source.
# Experiments:
# [1] = small molecules captured by biotinylated probe aFSTL3 – biochemical, small-molecule microarray, fluorescence 635/667, stem cell growth factor project, primary screen (AID 1064); details: higher = more signal;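 further: measures binding of the biotinylated anti-FSTL3 antibody to printed compounds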
# [2] = binders from COS7 lysate, DM2A8 probe, primary screen, torsin A project, cell lysate, small-molecule microarray, fluorescence 635/667 (AID 1065); details: higher = more signal, COS7 lysate expressing mutant human TOR1A
# [3] = small molecules captured by biotinylated probe aFGF2 – biochemical, small-molecule microarray, fluorescence 635/667, stem cell growth factor project, primary screen (AID 1067); details: higher = more signal;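 further: measures binding of biotinylated aFGF2 protein to printed compounds on slides; z-score merges feature fluorescence and signal-to-noise across triplicate slides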
# [4] = small molecules captured by biotinylated probe aFGF10 – biochemical, small-molecule microarray, fluorescence 635/667, stem cell growth factor project, primary screen (AID 1071); details: higher = more signal;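 further: score merges 667 nm spot intensity and signal to noise from triplicate slides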
# [5] = biological target: Neurogenic locus notch homolog protein 2 (Homo sapiens) (UniProt Q04721); test: small molecules binding Notch2 protein – biochemical, small-molecule microarray, 635 nm fluorescence, stem cell growth factors, primary screen (AID 1073); details: higher = more signal
# Chain of Neurogenic locus notch homolog protein 2 (Homo sapiens) (Q04721 whole entry, looked up, canonical isoform): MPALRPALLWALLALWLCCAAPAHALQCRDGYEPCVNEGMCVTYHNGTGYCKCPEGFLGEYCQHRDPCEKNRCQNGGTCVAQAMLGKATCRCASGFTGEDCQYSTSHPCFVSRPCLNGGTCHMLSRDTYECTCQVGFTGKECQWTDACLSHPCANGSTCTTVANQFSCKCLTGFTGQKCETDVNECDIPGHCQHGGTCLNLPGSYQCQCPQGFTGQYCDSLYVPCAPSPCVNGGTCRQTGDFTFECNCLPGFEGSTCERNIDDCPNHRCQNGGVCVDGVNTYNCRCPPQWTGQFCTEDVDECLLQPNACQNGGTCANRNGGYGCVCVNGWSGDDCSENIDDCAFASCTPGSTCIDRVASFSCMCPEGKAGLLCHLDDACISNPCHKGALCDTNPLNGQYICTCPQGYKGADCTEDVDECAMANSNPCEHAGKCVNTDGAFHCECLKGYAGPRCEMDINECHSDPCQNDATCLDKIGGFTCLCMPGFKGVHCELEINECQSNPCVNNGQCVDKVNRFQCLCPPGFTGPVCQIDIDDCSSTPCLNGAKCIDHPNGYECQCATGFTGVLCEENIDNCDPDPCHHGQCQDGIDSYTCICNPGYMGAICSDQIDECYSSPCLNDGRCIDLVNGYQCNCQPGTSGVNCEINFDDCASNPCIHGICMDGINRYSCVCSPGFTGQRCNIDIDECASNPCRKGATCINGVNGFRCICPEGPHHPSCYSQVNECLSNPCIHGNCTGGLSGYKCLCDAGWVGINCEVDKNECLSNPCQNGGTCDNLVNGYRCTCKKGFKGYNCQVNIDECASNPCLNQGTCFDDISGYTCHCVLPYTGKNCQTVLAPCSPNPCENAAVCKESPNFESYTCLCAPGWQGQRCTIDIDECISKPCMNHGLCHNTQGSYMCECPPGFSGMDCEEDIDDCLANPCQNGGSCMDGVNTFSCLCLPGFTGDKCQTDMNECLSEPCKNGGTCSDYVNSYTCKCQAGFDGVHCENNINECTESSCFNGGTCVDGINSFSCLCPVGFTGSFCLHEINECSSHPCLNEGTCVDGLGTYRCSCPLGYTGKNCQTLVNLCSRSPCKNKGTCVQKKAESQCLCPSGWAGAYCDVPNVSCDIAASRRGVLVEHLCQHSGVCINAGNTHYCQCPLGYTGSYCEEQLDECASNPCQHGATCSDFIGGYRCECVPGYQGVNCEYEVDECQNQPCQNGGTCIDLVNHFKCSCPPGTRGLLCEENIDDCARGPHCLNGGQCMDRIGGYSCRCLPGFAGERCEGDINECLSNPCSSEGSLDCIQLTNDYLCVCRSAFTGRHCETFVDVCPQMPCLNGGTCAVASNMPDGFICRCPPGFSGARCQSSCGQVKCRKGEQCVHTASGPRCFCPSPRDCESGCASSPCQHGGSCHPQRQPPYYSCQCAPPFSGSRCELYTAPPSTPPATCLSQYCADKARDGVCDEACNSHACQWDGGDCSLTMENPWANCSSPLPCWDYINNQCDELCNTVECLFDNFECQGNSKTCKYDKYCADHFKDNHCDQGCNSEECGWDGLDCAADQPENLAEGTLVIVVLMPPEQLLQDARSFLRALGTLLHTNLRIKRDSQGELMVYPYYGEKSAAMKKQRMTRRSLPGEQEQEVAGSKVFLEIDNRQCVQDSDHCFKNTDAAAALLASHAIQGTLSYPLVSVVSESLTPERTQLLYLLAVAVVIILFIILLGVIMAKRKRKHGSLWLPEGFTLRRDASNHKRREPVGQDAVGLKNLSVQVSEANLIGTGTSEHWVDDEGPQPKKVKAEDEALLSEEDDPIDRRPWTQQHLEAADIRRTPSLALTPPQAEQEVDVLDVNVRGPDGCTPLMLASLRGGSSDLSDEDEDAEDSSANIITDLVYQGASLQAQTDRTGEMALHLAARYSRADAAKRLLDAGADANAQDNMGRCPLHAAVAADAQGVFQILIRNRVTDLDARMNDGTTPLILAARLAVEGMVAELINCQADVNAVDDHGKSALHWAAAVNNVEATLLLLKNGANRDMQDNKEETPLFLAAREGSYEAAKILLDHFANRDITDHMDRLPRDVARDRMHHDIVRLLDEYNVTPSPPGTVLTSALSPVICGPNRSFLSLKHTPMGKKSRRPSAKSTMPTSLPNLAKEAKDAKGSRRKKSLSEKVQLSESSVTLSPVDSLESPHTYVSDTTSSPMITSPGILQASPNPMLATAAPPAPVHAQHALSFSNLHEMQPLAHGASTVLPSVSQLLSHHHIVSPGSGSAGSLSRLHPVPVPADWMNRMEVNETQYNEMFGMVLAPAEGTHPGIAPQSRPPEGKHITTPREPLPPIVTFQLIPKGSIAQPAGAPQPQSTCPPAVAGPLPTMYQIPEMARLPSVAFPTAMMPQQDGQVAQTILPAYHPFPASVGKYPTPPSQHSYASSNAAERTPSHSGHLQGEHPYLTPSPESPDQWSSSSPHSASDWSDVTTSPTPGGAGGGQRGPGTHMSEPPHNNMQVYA
# [6] = biological target: Pro-neuregulin-1, membrane-bound isoform (Homo sapiens) (UniProt Q02297); test: small molecules binding neuregulin-1 protein – biochemical, small-molecule microarray, fluorescence 635/667, psychiatric disease protein project, primary screen (AID 1075); details: NRG1 binding, 635 nm fluorescence, higher = more signal;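 further: score combines 667 nm spot fluorescence with signal to noise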
# Chain of Pro-neuregulin-1, membrane-bound isoform (Homo sapiens) (Q02297 whole entry, looked up, the tested form may be a part, canonical isoform): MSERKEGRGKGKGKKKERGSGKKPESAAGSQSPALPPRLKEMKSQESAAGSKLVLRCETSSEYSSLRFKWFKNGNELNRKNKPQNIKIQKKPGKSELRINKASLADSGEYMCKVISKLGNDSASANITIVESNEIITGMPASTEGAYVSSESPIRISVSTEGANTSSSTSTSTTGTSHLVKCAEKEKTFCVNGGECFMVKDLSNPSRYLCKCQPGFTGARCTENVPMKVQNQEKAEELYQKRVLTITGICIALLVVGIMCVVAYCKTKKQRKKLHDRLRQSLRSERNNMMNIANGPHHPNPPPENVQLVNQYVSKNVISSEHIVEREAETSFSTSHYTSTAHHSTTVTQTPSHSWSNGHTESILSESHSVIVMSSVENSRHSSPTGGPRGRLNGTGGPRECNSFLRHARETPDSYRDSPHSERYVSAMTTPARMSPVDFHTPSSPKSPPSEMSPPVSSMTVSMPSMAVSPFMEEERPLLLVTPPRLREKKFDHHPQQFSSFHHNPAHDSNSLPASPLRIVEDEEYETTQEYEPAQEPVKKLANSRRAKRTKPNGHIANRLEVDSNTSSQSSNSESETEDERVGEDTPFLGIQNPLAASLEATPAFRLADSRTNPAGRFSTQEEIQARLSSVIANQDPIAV
# [7] = tested on: Neuregulin-1 EGF-like domain; test: small molecules binding NRG1 EGF domain – biochemical, small-molecule microarray, 635 nm fluorescence, primary screen (AID 1081); details: higher = more signal;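 further: binding of the protein to compounds printed on small-molecule microarray slides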
# [8] = FRG1 expression reporter modulators in myotubes – cell-based, C2C12 myotubes, firefly/Renilla luciferase, luminescence, FRG1 inhibition for FSHD, primary screen (AID 1084); details: FRG1 promoter luciferase, higher = more signal, called active from +8 up or from −8 down
# [9] = small molecules captured by biotinylated probe aFST – biochemical, small-molecule microarray, fluorescence 635/667, stem cell growth factor project, primary screen (AID 1086); details: higher = more signal;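 further: score merges 667 nm fluorescence with signal-to-noise of each printed compound spot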
# [10] = binders of probe aHhip on microarray, primary screen, stem cell growth factor project, biochemical, small-molecule microarray, fluorescence 635/667 (AID 1087); details: higher = more signal;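 further: score merges spot fluorescence at 667nm with spot signal to noise ratio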
Structure (SMILES),composite z-score [1],composite z-score [2],composite z-score [3],composite z-score [4],composite z-score [5],composite z-score [6],composite z-score [7],z-score [8],composite z-score [9],composite z-score [10]
CCc1cc2c(nc1CC)CCN(CCC(C)=NO[C@@H](C)c1cc(-c3c(C)cc(C)cc3C)no1)C2,-0.291,0.0396,-0.126,-0.298,-0.89,0.191,-0.0858,-1.01 (inactive),-0.119,0.0187
CC1CC/C=C\[C@H]2OC34C=CCN(Cn5nnc6ccccc65)C(=O)[C@H]3N(CCO)C(=O)[C@@H]4C2C(=O)O1 (stereo not given in full),0.398,1.96,-0.0778,-0.181,-1.29,1.52,1.43,-0.203 (inactive),-0.655,-0.0324
C=C(/C(=C/C[C@H](OC(C)=O)c1ccc(OCCO)cc1)c1cnc2ccccc2c1)C(C)C,-0.195,0.214,-0.122,1.11,1.01,0.69,1,0.372 (inactive),0.182,-0.333
CN1C(=O)C2C=CC(C(O)c3ccc(I)cc3)N(NC(=O)OC(C)(C)C)C2C1=O (stereo not given),0.108,-0.0004,0.111,0.652,1.68,1.69,1.38,-3.23 (inactive),1.18,-0.0994
O=C1[C@H]2[C@H]3[C@H](O)[C@H](O)CC(=NOC[C@@H](O)COCc4ccco4)[C@H]3CC[C@H]2C(=O)N1c1cccc(Oc2ccccc2)c1,-0.0639,1.55,-0.187,-0.0105,-1.31,0.141,0.603,-0.425 (inactive),-0.266,-0.16
CCCC[C@H]1OB(O)C[C@H]2C1=C(C)C[C@H]1C(=O)N(C)C(=O)[C@H]12,-0.626,0.441,-0.0562,0.719,1.09,0.053,0.938,-0.252 (inactive),0.349,-0.156
CN(C)CCCNC(=O)[C@@H]1c2ccccc2C(=O)N(Cc2ccccc2)[C@H]1c1ccc(CO)cc1,0.532,-0.338,0.311,-0.343,-1.08,-0.0367,0.571,-1.01 (inactive),0.178,-0.363
CC(CCN1CCc2nc(-c3ccccc3)c(-c3ccccc3)cc2C1)=NOC(C)CN1CCCCc2nc(C)c(C)cc21 (stereo not given),-0.16,-0.0309,-0.0398,0.476,0.519,0.657,0.885,1.1 (inactive),0.465,0.115
CC(C)CON=C1C[C@@H](O)[C@@H](O)[C@@H]2[C@@H]3C(=O)N([C@@H](C)c4ccccc4)C(=O)[C@@H]3CC[C@H]12,-0.572,-0.0881,-0.0156,0.915,1.01,0.561,1.1,-0.997 (inactive),0.629,0.21
COc1ccc(O[C@H]2C=C[C@@H](c3ccccc3)O[C@@H]2COC(=O)CCC(C)=NOC(C)CN2CCCCc3nc(C)c(C)cc32)cc1 (stereo not given in full),0.614,-0.017,-0.164,-0.102,-0.763,-0.0663,0.106,0.766 (inactive),-0.62,-0.226
COC(=O)[C@H](C)NC(=O)CCC1CC(OC(=O)NCc2cccc3ccccc23)CC2(CCCC(COC(=O)NCCc3ccc(Cl)cc3)O2)O1 (stereo not given in full),-0.489,-0.0486,-0.0788,0.487,1.09,0.567,0.73,1.93 (inactive),0.171,-0.0994
CC(C)NC(=O)[C@@]1(C)c2ccccc2C(=O)N(Cc2cc(F)cc(C(F)(F)F)c2)[C@H]1c1ccc(CO)cc1,0.0059,0.0214,0.0368,0.888,1.54,0.341,1.17,-1.31 (inactive),0.298,-0.134
CC(C)(C)N1CC=CC23O[C@@H]4C=CCCOC(=O)C4[C@H]2C(=O)N(CCCCCO)[C@@H]3C1=O (stereo not given in full),-0.0873,1.48,-0.183,0.448,0.366,-0.0196,1.28,-0.85 (inactive),-0.443,0.0156
Cc1ccc(F)cc1S(=O)(=O)N[C@@H]1CCN(Cc2ccc(CC(C)C)cc2)C1,-0.433,0.172,-0.214,-0.613,-0.613,-0.0721,-0.197,-1.06 (inactive),-0.493,-0.249
COCCOC(=O)N1C(=O)[C@@]2(c3cc(C#CCNC(N)=O)ccc31)[C@H](c1ccccc1OCCO)N1[C@H](c3ccccc3)[C@H](c3ccccc3)OC(=O)[C@H]1[C@@H]2C(=O)N1CCN(c2ncccn2)CC1,0.202,1,0.0019,1.15,1.27,1.27,0.955,-1.69 (inactive),0.141,-0.0618
CC(C)[C@@H](OCc1ccccc1)[C@H](C)C=NOC[C@@H](C)[C@H](OCc1ccccc1)C(C)C,-0.539,0.0717,-0.164,0.31,0.303,0.106,-0.44,-0.108 (inactive),-0.0889,-0.131
CC(C)(C)OC(=O)CC[C@]1(C(=O)NCc2ccccc2)N=C(c2ccc(OCCCO)cc2)O[C@H]1c1ccccc1,0.0895,0.8,-0.0036,1,0.979,1.94,1.23,-2.08 (inactive),1.04,-0.0645
